Measurements: PubChem BioAssay (NCATS)
Results filed as inconclusive are left out. The source made the active and inactive calls. Unless noted, calls come from the whole dose curve; as a rule, active = well fitted curve in the direction sought with a large enough effect; inconclusive = small, poorly fitted or top-dose-only effect, or another doubt; inactive = no such curve, though single readings can be large; an effect the other way counts as inactive or inconclusive.

Experiments:
[1] = biological target: Lysosomal acid glucosylceramidase (Homo sapiens) (UniProt P04062); test: Glucocerebrosidase-p2 (AID 348; in the data active = potency below about 10 µM; note: potency is the fitted concentration of half-maximal effect); settings: purified GBA, blue fluorogenic substrate, 40 min
How it was run: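 Normal human glucocerebrosidase (0.2 nM) with blue fluorogenic substrate (80 uM final) in citrate/phosphate pH 5.9 with 10mM sodium taurocholate, 0.01% tween-20; 40 min RT, NaOH/glycine stop; fluorescence Ex 365/Em 440; AC50 from a titration from 0.6 nM upwards.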

[2] = biological target: Cytochrome P450 1A2 (Homo sapiens) (UniProt P05177); test: p450-cyp1a2 (AID 410; calls by dose curve; note: potency is the fitted concentration of half-maximal effect;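 for activity change, negative = inhibition: -100% = full effect of reference inhibitor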); settings: recombinant CYP1A2, luciferin-ME demethylation, luminescence; series mostly up to 57 µM
How it was run: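 O-Demethylation of luciferin 6' methyl ether by human CYP1A2 is monitored as luciferase luminescence. Substrate sits at Km (100uM); enzyme is 20nM. Values are scaled to 57 uM furafylline as maximal inhibition.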

[3] = NFAT Signaling Pathway (AID 444; active = well fitted curve in either direction with a large enough effect, not every such curve was filed as active;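 note: carbachol stimulus at about its EC50 of 1 µM final; % is set by controls: 0 for no effect and ±100 for the full control effect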); settings: Jurkat NFAT-bla M1, carbachol, beta-lactamase ratio, 5 h; at 7.69 µM (top of the series) unless noted
How it was run: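 Jurkat cells carrying an NFAT-driven β-lactamase reporter and co-transfected muscarinic M1 receptor were treated with compound plus carbachol (1 uM final, an EC50 level) for 5 h at 37 °C. CCF4 loading followed for 1 h at RT; 460/530 nm ratio gave %activity.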

[4] = Stat Signaling Pathway (AID 446; active = well fitted curve in either direction with a large enough effect, not every such curve was filed as active;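 note: ME-180 cervical cancer cells given 40 pM IL-6 alongside compound; SIE-controlled beta-lactamase reporter measured as 460/530 nm FRET emission ratio; % is set by controls: 0 for no effect and ±100 for the full control effect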); settings: ME-180 SIE beta-lactamase reporter, IL-6 stimulated, 5 h; at 7.69 µM (top of the series) unless noted
How it was run: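 Compound effects on IL-6-induced STAT reporter activity were measured in ME-180 cells. After overnight culture, cells were co-treated with 40 pM IL-6 for 5 hrs before beta-lactamase substrate loading at room temperature.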

[5] = biological target: Glucocorticoid receptor (Homo sapiens) (UniProt P04150); test: GR-EFC Redistribution (AID 451; calls by dose curve; note: potency is the fitted concentration of half-maximal effect); settings: CHO-K1 GR-EFC translocation, beta-gal luminescence, 2 h
How it was run: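 CHO-K1 cells stably expressing nuclear-localized β-gal enzyme acceptor and GR fused C-terminally to the enzyme donor fragment; ligand-driven nuclear translocation restores β-gal by complementation. Compounds titrated up to 46 uM final, 2 h at 37 °C; luminescence read.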

[6] = biological target: Mitogen-activated protein kinase 10 (Mus musculus) (UniProt Q61831); test: JNK3 AlphaScreen Assay (AID 530; active = well fitted curve in either direction with a large enough effect, not every such curve was filed as active;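 note: kinase came from lysate of stimulated human HepG2 cells; signal reports phosphorylation of biotinylated GST-cJun 1-79 at Ser73 with 10 µM ATP; % is set by controls: 0 for no effect and ±100 for the full control effect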); settings: JNK3 lysate, c-Jun phosphorylation; series mostly up to 57.1 µM
How it was run: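 Phosphorylation of biotinylated GST-cJun(1-79) at Ser73 is measured by AlphaScreen proximity luminescence. Enzyme is JNK3 in HepG2 lysates activated with interleukin-1beta and tumor necrosis factor alpha; ATP is 10 uM final.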

[7] = biological target: 3',5'-cyclic-AMP phosphodiesterase 4B (Homo sapiens) (UniProt Q07343); test: qHTS Assay for Inhibitors of PDE-IV (AID 607; active = well fitted activation curve with a large enough effect in the main read-out, with a control signal flat, not every such curve was filed as active; note: % of control where 0% means no effect); settings: HEK293 ACTOne CNG channel cells, membrane potential fluorescence; series mostly up to 22.9 µM
How it was run: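 ACTOne HEK293 cells carry a modified cAMP-gated CNG channel and express endogenous PDE4; plated 1000 cells/well, compounds up to 22.9 uM final. Membrane-potential dye fluorescence (ex 535/em 590) was read; parental cells received 10 uM forskolin + 100 uM RO 20-1724.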

[8] = biological target: Cytochrome P450 3A4 (Homo sapiens) (UniProt P08684); test: qHTS Assay for Activators of Cytochrome P450 3A4 (AID 885); settings: recombinant CYP3A4, Luciferin-PPXE luminescence, 60 min; series mostly up to 57.1 µM; note: nearly all actives have a fitted effect of over 65% in size
How it was run: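 CYP3A4 activity: Luciferin-PPXE O-dealkylation, 25uM substrate, 200mM KPO4, RT throughout. Read-out is luciferase luminescence; higher values reflect activation.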

[9] = qHTS Assay for Lipid Storage Modulators (AID 1519; calls by dose curve); settings: Drosophila S3 cells, BODIPY lipid droplet/cell ratio, laser cytometry, cells loaded with oleic acid; for activity change, negative = inhibition: at 57.5 µM (top of the series)
How it was run: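 Cells seeded at 5,000 per well were treated with compounds over a concentration series and loaded with oleic acid (400 uM, as added). Lipid droplet fluorescence (488 nm excitation, 500-530 nm channel) was read by laser-scanning cytometry and normalized to 20 uM Triacsin C.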

[10] = Primary qHTS for small molecule stabilizers of the endoplasmic reticulum resident proteome: Secreted ER Calcium Modulated Protein (SERCaMP) assay (AID 1508630); settings: SH-SY5Y GLuc-SERCaMP (Gaussia luciferase released on ER calcium loss) secretion, thapsigargin, luminescence; series mostly up to 38.4 µM; note: % is set by controls: 0 for no effect and ±100 for the full control effect
How it was run: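 The SH-SY5Y reporter protocol was run at 3 concentrations up to 38.3 uM (primary) or 11 concentrations (follow-up): 16 h compound, 100 nM thapsigargin for 4 h, then extracellular luciferase luminescence.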

[11] = biological target: Glucocorticoid receptor (Homo sapiens) (UniProt P04150); test: GR-GFP Redistribution (AID 450;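 active = compounds whose dose series gives a full or clear partial fitted curve of increased nuclear translocation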; note: potency is the fitted concentration of half-maximal effect); settings: U2OS GR-GFP nuclear translocation, laser cytometry, 2 h
[12] = biological target: Cytochrome P450 3A4 (Homo sapiens) (UniProt P08684); test: qHTS Assay for Inhibitors and Substrates of Cytochrome P450 3A4 (AID 884); settings: recombinant CYP3A4, Luciferin-PPXE luminescence; series mostly up to 57.1 µM; note: potency is the fitted concentration of half-maximal effect; nearly all actives have a fitted effect of over 50% in size
How it was run: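 Luminescent readout of luciferin produced by CYP3A4 (20 nM) dealkylation of Luciferin-PPXE, 25 uM (its KM). NADPH-driven reaction ran 60 min at RT after 10 min compound preincubation; data scaled to 57 uM ketoconazole as 100% inhibition.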

[13] = Confirmation and Secondary Assay for Modulators of Hemoglobin Beta Chain Splicing at IVS2 654 locus (AID 910); settings: HeLa EGFP-654 splicing reporter, GFP fluorescence, 48 h; series mostly up to 38.3 µM;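 note: per-well total GFP intensity by laser scanning cytometry after 2-day treatment; % of control where 0% means no effect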
How it was run: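 HeLa cells stably carrying EGFP interrupted by mutant beta-globin IVS2-654 intron (CMV-driven) were treated with compound for 2 days at 37C; corrected splicing was scored as total peak GFP intensity per well (488 nm excitation, 500-520 nm emission).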

[14] = Confirmation and Secondary Assay for Modulators of Hemoglobin Beta Chain Splicing at IVS2 705 locus (AID 930); settings: HeLa EGFP-705 splicing reporter, GFP fluorescence, 48 h; series mostly up to 38.3 µM;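 note: HeLa cells stably expressing the EGFP-705 splicing reporter; % of control where 0% means no effect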
How it was run: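 Restored EGFP fluorescence after 2-day compound exposure reports splicing correction in IVS2-705 EGFP reporter HeLa cells; positive control was 500 nM splice-blocking PNA oligo. Signal measured as well total peak GFP intensity (488 nm excitation).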

[15] = AP1 Signaling Pathway (AID 357; active = well fitted curve in either direction with a large enough effect, not every such curve was filed as active); settings: ME-180 (cervical carcinoma) AP-1-bla reporter, EGF-induced, beta-lactamase ratio, 5 h; at 7.69 µM (top of the series) unless noted
How it was run: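 A ratiometric CCF4 readout (405 nm excitation; 460 and 530 nm emission) quantified AP-1-driven beta-lactamase in ME-180 cells after 5 h with compound and EC50 EGF; AC50 values were derived for activators and inhibitors.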

[16] = biological target: Cytochrome P450 2C19 (Homo sapiens) (UniProt P33261); test: qHTS Assay for Inhibitors and Substrates of Cytochrome P450 2C19 (AID 899); settings: recombinant CYP2C19, luciferin-H EGE luminescence; series mostly up to 57.1 µM; note: potency is the fitted concentration of half-maximal effect; nearly all actives have a fitted effect of over 60% in size
How it was run: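 NADPH-dependent conversion of Luciferin-H EGE (10uM, at KM) by 5nM enzyme in 50mM KPO4, 60 min at 37C following 10 min compound preincubation. Stopped with luciferin detection buffer; luminescence read after 20 min.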

[17] = biological target: Cytochrome P450 2D6 (Homo sapiens) (UniProt P10635); test: qHTS Assay for Inhibitors and Substrates of Cytochrome P450 2D6 (AID 891); settings: recombinant CYP2D6, luciferin-ME EGE luminescence; series mostly up to 57.1 µM; note: potency is the fitted concentration of half-maximal effect; nearly all actives have a fitted effect of over 60% in size
How it was run: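 Luminescent read-out of luciferin formed by 5 nM human CYP2D6 demethylating 30 uM Luciferin-ME EGE (Km level) over 60 min at room temperature after NADPH regeneration addition. Data normalized to full inhibition by 1.43 uM quinidine.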

[18] = biological target: Ubiquitin carboxyl-terminal hydrolase 1 (Homo sapiens) (UniProt O94782); test: Inhibitors of USP1/UAF1: Pilot qHTS (AID 504865); settings: purified USP1/UAF1, Ub-rhodamine cleavage fluorescence; series mostly up to 54.9 µM;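 note: rhodamine fluorescence freed from ubiquitin-rhodamine substrate followed over time; top concentration of the series differs between compounds; % is set by controls: 0 for no effect and ±100 for the full control effect; nearly all actives have a fitted effect of over 35% in size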
How it was run: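 USP1/UAF1 complex (1nM) preincubated with compound 15 min at room temperature, then Ub-Rho substrate (150nM final) added. Fluorescence read kinetically at 480/540 nm, 6 reads every 60 seconds. Buffer: 50mM HEPES pH 7.8, 0.5mM EDTA, 0.1 mg/ml BSA, 1mM TCEP, 0.01% Tween-20.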

[19] = measured here: cell count channel max response
[20] = measured here: lipid channel max response

Cytochrome P450 3A4 (Homo sapiens), sequence (P08684 whole entry, looked up): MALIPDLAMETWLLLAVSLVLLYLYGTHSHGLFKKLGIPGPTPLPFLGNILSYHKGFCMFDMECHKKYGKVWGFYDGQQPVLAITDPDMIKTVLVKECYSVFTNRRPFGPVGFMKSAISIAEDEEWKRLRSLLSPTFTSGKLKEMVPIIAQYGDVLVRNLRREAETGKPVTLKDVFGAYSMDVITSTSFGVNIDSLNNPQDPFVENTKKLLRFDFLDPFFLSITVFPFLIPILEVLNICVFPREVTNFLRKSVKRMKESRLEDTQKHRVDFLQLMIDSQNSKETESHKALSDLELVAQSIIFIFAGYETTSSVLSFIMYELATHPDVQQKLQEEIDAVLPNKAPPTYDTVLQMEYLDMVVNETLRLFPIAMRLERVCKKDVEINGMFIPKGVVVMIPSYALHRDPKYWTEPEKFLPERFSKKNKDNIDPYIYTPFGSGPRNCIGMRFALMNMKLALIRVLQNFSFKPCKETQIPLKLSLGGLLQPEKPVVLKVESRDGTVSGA
Glucocorticoid receptor (Homo sapiens), sequence (P04150 whole entry, looked up, the tested form may be a part): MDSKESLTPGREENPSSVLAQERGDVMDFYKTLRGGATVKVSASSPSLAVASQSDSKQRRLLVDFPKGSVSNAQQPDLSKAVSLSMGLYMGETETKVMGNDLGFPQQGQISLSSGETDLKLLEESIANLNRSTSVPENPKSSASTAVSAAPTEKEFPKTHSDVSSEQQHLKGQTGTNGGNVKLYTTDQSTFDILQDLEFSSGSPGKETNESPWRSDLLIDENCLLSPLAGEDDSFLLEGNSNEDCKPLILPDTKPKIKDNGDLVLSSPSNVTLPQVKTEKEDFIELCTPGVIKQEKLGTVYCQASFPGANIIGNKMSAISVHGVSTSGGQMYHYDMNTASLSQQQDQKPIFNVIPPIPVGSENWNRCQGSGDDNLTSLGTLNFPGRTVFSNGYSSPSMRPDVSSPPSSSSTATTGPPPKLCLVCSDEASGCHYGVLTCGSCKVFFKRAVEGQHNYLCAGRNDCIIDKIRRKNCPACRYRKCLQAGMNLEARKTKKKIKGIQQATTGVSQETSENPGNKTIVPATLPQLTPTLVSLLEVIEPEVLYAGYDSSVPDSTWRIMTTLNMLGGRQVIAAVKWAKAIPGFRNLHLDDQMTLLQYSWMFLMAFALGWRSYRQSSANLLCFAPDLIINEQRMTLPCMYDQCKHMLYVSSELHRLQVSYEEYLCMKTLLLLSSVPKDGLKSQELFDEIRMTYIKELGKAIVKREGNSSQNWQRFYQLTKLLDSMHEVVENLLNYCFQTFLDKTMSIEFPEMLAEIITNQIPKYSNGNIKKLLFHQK
Lysosomal acid glucosylceramidase (Homo sapiens), sequence (P04062 whole entry, looked up): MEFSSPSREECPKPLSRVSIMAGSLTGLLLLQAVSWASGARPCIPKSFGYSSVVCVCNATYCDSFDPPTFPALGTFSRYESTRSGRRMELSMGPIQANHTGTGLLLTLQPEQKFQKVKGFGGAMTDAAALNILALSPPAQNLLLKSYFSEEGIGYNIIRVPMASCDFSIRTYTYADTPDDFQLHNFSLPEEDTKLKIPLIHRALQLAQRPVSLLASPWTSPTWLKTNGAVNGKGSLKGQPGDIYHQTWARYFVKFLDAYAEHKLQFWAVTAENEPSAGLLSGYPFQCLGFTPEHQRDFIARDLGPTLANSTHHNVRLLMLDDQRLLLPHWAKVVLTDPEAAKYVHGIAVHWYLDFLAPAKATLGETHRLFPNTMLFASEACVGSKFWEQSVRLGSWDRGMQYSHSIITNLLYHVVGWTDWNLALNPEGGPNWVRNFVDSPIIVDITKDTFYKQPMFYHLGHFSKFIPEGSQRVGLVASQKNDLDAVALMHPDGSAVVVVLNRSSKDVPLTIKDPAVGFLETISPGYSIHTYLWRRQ
Cytochrome P450 1A2 (Homo sapiens), sequence (P05177 whole entry, looked up): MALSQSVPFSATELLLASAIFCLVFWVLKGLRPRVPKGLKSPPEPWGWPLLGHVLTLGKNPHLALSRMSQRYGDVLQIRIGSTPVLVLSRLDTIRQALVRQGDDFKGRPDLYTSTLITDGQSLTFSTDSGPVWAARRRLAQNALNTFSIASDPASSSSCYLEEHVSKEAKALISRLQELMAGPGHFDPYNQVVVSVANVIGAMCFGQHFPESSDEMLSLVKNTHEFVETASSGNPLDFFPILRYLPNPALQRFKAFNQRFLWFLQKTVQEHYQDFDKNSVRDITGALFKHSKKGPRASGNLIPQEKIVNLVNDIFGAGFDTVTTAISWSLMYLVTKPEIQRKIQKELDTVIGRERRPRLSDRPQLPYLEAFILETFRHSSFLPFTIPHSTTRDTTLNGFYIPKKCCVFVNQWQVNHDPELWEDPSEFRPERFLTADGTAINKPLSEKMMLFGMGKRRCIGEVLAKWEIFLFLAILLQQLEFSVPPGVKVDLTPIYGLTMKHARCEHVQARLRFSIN
3',5'-cyclic-AMP phosphodiesterase 4B (Homo sapiens), sequence (Q07343 whole entry, looked up): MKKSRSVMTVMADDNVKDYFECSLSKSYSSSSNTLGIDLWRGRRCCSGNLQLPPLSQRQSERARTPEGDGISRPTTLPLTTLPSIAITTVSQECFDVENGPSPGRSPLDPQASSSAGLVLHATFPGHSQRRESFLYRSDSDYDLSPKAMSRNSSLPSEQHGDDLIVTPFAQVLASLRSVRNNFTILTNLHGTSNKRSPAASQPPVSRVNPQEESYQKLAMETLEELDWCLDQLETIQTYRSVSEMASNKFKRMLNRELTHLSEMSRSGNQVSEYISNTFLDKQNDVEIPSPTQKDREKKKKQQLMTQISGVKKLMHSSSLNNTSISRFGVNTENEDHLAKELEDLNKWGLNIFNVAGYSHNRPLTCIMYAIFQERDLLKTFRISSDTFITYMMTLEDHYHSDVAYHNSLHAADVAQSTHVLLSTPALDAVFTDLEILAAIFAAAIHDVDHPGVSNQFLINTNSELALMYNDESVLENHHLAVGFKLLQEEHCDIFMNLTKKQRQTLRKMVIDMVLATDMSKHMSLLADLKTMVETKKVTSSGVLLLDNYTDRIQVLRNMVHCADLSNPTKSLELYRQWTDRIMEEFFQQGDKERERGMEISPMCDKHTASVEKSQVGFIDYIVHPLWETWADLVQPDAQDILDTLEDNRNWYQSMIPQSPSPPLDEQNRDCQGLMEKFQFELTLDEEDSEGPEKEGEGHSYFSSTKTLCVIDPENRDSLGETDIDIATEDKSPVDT
Cytochrome P450 2C19 (Homo sapiens), sequence (P33261 whole entry, looked up): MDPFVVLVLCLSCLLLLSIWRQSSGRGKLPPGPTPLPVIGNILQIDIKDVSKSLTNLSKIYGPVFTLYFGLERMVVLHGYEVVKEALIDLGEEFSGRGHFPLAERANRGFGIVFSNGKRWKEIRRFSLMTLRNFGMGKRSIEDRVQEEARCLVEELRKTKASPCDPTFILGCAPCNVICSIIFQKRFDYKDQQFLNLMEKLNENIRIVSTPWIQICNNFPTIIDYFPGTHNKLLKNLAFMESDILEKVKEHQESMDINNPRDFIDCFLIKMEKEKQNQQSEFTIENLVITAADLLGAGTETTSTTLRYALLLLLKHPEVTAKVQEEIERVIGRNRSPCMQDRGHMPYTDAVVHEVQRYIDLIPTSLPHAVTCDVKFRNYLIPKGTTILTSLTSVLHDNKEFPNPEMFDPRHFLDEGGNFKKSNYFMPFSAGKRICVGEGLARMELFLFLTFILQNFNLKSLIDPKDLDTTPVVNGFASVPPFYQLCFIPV
Ubiquitin carboxyl-terminal hydrolase 1 (Homo sapiens), sequence (O94782 whole entry, looked up): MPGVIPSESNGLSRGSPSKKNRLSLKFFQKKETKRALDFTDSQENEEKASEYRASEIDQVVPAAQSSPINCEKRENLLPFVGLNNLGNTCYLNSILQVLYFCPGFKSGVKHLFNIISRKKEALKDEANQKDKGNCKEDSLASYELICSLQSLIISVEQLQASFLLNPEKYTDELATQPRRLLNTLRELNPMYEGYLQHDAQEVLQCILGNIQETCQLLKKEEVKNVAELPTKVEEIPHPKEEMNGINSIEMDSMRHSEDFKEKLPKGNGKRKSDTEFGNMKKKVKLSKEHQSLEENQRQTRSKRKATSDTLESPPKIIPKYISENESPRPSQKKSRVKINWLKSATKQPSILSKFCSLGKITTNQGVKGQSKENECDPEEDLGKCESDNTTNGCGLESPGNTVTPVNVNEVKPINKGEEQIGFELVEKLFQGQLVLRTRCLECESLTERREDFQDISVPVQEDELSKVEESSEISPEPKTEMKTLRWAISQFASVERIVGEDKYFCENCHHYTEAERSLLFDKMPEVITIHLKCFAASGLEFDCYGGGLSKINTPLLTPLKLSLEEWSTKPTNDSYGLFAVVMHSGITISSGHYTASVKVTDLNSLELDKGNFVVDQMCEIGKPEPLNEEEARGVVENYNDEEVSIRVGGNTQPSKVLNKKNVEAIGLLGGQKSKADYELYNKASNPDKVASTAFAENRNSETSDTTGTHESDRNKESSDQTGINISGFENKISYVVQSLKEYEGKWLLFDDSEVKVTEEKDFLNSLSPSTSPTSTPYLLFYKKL
Cytochrome P450 2D6 (Homo sapiens), sequence (P10635 whole entry, looked up): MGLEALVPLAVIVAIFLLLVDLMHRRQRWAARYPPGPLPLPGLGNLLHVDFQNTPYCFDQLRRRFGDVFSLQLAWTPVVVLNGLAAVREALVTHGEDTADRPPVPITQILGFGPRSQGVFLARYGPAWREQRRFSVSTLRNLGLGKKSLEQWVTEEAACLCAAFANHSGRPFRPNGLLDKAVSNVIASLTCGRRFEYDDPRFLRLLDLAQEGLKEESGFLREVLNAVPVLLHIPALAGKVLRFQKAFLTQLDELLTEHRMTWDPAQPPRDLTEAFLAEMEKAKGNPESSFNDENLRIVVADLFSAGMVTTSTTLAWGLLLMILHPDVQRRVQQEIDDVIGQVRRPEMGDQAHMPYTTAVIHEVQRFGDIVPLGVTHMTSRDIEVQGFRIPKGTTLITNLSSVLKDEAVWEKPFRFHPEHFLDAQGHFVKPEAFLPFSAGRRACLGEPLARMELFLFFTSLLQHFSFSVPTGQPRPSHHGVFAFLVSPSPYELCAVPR

CC(C)NC(=O)N1CC[C@@]2(CCCN(S(=O)(=O)c3ccccc3)C2)C1
inactive: Potency [1] > 11.4 µM | Potency [2] | activity change, negative = inhibition [3] 18.4% | activity, negative = inhibition [4] 1.4% | Potency [5] > 46 µM | Potency [6] | Potency [7] | Potency [8] | activity change, negative = inhibition [9] 3.83% | outcome [10]
-9.01%: max response [9, 19]
-4.67%: max response [9, 20]

c1ccc(Nc2ncnc3ccc(-c4cccnc4)cc23)cc1
-20.7%: max response [9, 19]
active: Potency [2] 0.0794 µM | Potency [12] 2.51 µM
-13.8%: max response [9, 20]
inactive: Potency [1] > 11.4 µM | activity, negative = inhibition [4] 19.3% | Potency [11] > 46 µM | Potency [5] > 46 µM | Potency [6] | Potency [7] | Potency [8] | Potency [13] | outcome [14] | activity change, negative = inhibition [9] 7.8% | outcome [10]

COC(=O)N1CCC2(CCCN(c3ccccn3)C2)CC1
inactive: Potency [1] > 11.4 µM | activity change, negative = inhibition [15] -5.95% | activity, negative = inhibition [4] -6.11% | Potency [5] > 46 µM | Potency [6] | Potency [7] | activity change, negative = inhibition [9] 1.3% | outcome [10]
active: Potency [16] 3.16 µM
15.8%: max response [9, 20]
13.5%: max response [9, 19]

O=C(c1cnccn1)N1CCC2(CC1)CN(c1ncccn1)C2
15.3%: max response [9, 20]
inactive: Potency [1] > 11.4 µM | activity change, negative = inhibition [15] -12.2% | activity, negative = inhibition [4] 21.6% | Potency [5] > 46 µM | Potency [6] | Potency [7] | activity change, negative = inhibition [9] 6.01% | outcome [10]
6.2%: max response [9, 19]

c1nc(NCCN2CCOCC2)c2cc(-c3ccc4c(c3)OCO4)ccc2n1
2.73%: max response [9, 19]
active: Potency [2] 2.51 µM | Potency [12] 5.01 µM | Potency [17] 7.94 µM
12.8%: max response [9, 20]
inactive: activity change, negative = inhibition [15] -13.5% | activity change, negative = inhibition [3] 1.02% | activity, negative = inhibition [4] -4.03% | Potency [11] > 46 µM | Potency [5] > 46 µM | Potency [6] | Potency [7] | Potency [8] | Potency [13] | outcome [14] | activity change, negative = inhibition [9] 10.6% | Potency [18] | outcome [10]

Cc1noc(C)c1C(=O)N1CCC2(CC1)CCN(c1ccncc1)CC2
9.32%: max response [9, 19]
12.2%: max response [9, 20]
inactive: Potency [1] > 11.4 µM | Potency [2] | activity, negative = inhibition [4] 8.12% | Potency [5] > 46 µM | Potency [6] | Potency [7] | Potency [8] | activity change, negative = inhibition [9] 1.45% | outcome [10]
